# Assay results: the supplement of paper PMC8728848
# This is one part of a sample in which the strongest signals are shown more often than they occur.
# B1: MIC13 (Toxoplasma gondii), A0A125YWL1 (protein)
# chain: IQLRQHRNGLGVEQSFVSEETDIVGGRISSLQAELDSYCHNRYKQLCDGGNKKFCDKTGVARYGTGIQSQQTAEWRCYFAEVLKPSGRKVQCVDDCGNYFPCLGVVDPNDTFHATAHNQILNFIKDGVEKHCSPFQMAGNNYCQGVLADTVARKDTGTASQKAKAWRCYKKDSLTYEARSICVDNCGGEIECPGGRSETSGELLSQHYTREKELQKVIESQSAPCHDACVATPINPPICADTESLLQSTKRSRAQRFIDDACQKLFNCHCKKDKKFCTTVVARKDRGRAGSQNDAEWRCYSLEELDFQKTNPSCIDECGNELPCQGAVPEESTHHITWTKLPSKIDEATQKFCTERQRAANDYCASEFADSLARYGPGAGDQTSQFRCIKKAAMRADAEGQCADSCKGTETCGGGRSRLDGPLSVDDVLNAHEGISEAMKSASTEC
# B2: MIC1 (Neospora caninum), Q8WRS0 (protein)
# chain: AGAKTYGEASQPSASARSLQGALDTWCQEVFKKLCDDGYSKMCIPANQVVARQGLGRKDQQKLVWRCYDSAAFLAEGDENNVLSCVDDCGVSIPCPGGVDRDNSTHATRHDELSQLIKEGVVRYCSGFQAAANSYCNKRYPGTVARKSKGFGHKEPVKWRCYKPESLLFSVFSECVSNCGTTWSCPGGRLGTATNLDKKHFTDESGILQALTSVPKACPVGLVCLPRDQNPPACLDDNGNVPE
# Assays:
# Test in all cases: glycan array binding signal (z-score within array); higher = stronger binding
# Settings in all cases: glycan notation: IUPAC condensed, linker removed
# [1] = biological target: Gal(b1-3)GalNAc(b1-4)[Neu5Gc(a2-3)]Gal(b1-4)Glc
# Procedure, shortened: (§1)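 The Consortium for Functional Glycomics database supplied 3228 glycan arrays, of which those lacking an available protein sequence were dropped. The binding signal, a within-array Z-score, was averaged across arrays of the same protein sequence and across linkers. Negative scores can be read as non-binding.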
# Neu(a2-3)Gal(b1-4)Glc = biological target: Neu(a2-3)Gal(b1-4)Glc
# Procedure, shortened: as §1
# Neu(a2-6)Gal(b1-4)Glc = biological target: Neu(a2-6)Gal(b1-4)Glc
# Procedure, shortened: as §1
# [2] = biological target: Neu5Ac(a2-3)Gal(b1-3)GalNAc(b1-4)Gal(b1-4)Glc
# Procedure, shortened: as §1
# [3] = biological target: Neu5Ac(a2-3)Gal(b1-3)GlcNAc(b1-3)[Fuc(a1-3)[Gal(b1-4)]GlcNAc(b1-6)]Gal(b1-4)Glc
# Procedure, shortened: as §1
# [4] = biological target: Neu5Ac(a2-3)Gal(b1-4)[Fuc(a1-3)]GlcNAc6S(b1-3)Gal(b1-4)Glc
# Procedure, shortened: as §1
# [5] = biological target: Neu5Ac(a2-3)Gal6S(b1-4)[Fuc(a1-3)]GlcNAc6S(b1-3)Gal(b1-4)Glc
# Procedure, shortened: as §1
# [6] = biological target: Neu5Ac(a2-6)Gal(b1-4)GlcNAc(b1-3)[Neu5Ac(a2-6)Gal(b1-4)GlcNAc(b1-6)]Gal(b1-4)Glc
# Procedure, shortened: as §1
# [7] = biological target: Neu5Ac(a2-9)Neu5Ac(a2-3)Gal(b1-4)Glc
# Procedure, shortened: as §1
# Neu5Gc(a2-3)Gal(b1-4)Glc = biological target: Neu5Gc(a2-3)Gal(b1-4)Glc
# Procedure, shortened: as §1
# [8] = biological target: Gal(b1-3)GalNAc(b1-4)[Neu5Ac(a2-3)]Gal(b1-4)Glc
# Procedure, shortened: as §1
# [9] = biological target: Gal(b1-3)GlcNAc(b1-3)Gal(b1-4)Glc
# Procedure, shortened: as §1
# [10] = biological target: Neu(a2-3)Gal6S(b1-4)[Fuc(a1-3)]GlcN(b1-3)Gal(b1-4)Glc
# Procedure, shortened: as §1
# [11] = biological target: Neu5Ac(a2-3)Gal(b1-4)[Fuc(a1-3)]GlcNAc(b1-3)Gal(b1-4)Glc
# Procedure, shortened: as §1
# [12] = biological target: Neu5Ac(a2-3)Gal6S(b1-4)[Fuc(a1-3)]GlcNAc(b1-3)Gal(b1-4)Glc
# Procedure, shortened: as §1
# [13] = biological target: Neu5Ac(a2-8)Neu5Ac(a2-8)Neu5Ac(a2-8)Neu5Ac(a2-8)Neu5Ac(a2-8)Neu5Ac(a2-8)Neu5Ac
# Procedure, shortened: as §1
# [14] = biological target: Neu5Ac(a2-8)Neu5Ac(a2-8)Neu5Ac(a2-8)Neu5Ac(a2-8)Neu5Ac(a2-8)Neu5Ac(a2-8)Neu5Ac(a2-8)Neu5Ac(a2-8)Neu5Ac
# Procedure, shortened: as §1
# [15] = biological target: Neu5Ac(a2-8)Neu5Ac(a2-8)Neu5Ac(a2-8)Neu5Ac(a2-8)Neu5Ac(a2-8)Neu5Ac(a2-8)Neu5Ac(a2-8)Neu5Ac(a2-8)Neu5Ac(a2-8)Neu5Ac(a2-8)Neu5Ac
# Procedure, shortened: as §1
# [16] = biological target: Neu5Ac9Ac(a2-6)Gal(b1-4)GlcNAc
# Procedure, shortened: as §1
Binder,glycan array binding signal (z-score) [1],glycan array binding signal (z-score) (Neu(a2-3)Gal(b1-4)Glc),glycan array binding signal (z-score) (Neu(a2-6)Gal(b1-4)Glc),glycan array binding signal (z-score) [2],glycan array binding signal (z-score) [3],glycan array binding signal (z-score) [4],glycan array binding signal (z-score) [5],glycan array binding signal (z-score) [6],glycan array binding signal (z-score) [7],glycan array binding signal (z-score) (Neu5Gc(a2-3)Gal(b1-4)Glc),glycan array binding signal (z-score) [8],glycan array binding signal (z-score) [9],glycan array binding signal (z-score) [10],glycan array binding signal (z-score) [11],glycan array binding signal (z-score) [12],glycan array binding signal (z-score) [13],glycan array binding signal (z-score) [14],glycan array binding signal (z-score) [15],glycan array binding signal (z-score) [16]
B1,-0.151,-0.234,-0.287,-0.287,-0.243,0.435,2.31,-0.287,8.12,-0.038,–,–,–,–,–,–,–,–,–
B2,–,-0.422,–,–,–,0.848,4.92,–,–,–,-0.344,-0.441,-0.441,-0.359,6.08,0.538,-0.166,-0.291,-0.428
